High-throughput results as filed in PubChem BioAssay.
Peg3 prom inh-1: Peg3 promoter activity inhibition. HeLa PEG-Prom luciferase reporter, luminescence, overnight. inhibition, % at 20 µM. 360,000 compounds, 1.7% hits;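 active = inhibition of at least 50% at 20 µM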
LGR2 antag: Drosophila LGR2 receptor signaling inhibition; HEK293 LGR2, CRE-luciferase, bursicon-stimulated, 4 h; inhibition, % at 9.99 µM; 380,000 compounds, 0.35% hits;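 active = drop in luminescence signal, shown as inhibition above about 50% in the replicate tests, limit read from the data, passing the limit was not always enough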;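 also: agonist challenge used bursicon conditioned medium at about half maximal strength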
Mdm2 MdmX PPI: disrupts the human Mdm2-MdmX interaction | SaOS-2 split-luciferase Mdm2/MdmX complementation, luminescence | 330,000 compounds, 3% hits | O15151+Q00987 | inhibition, % at 8 µM | AID 485346;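 active = inhibition of at least 50% at 8 µM in the primary screen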
Target sequence (O15151 whole entry, looked up): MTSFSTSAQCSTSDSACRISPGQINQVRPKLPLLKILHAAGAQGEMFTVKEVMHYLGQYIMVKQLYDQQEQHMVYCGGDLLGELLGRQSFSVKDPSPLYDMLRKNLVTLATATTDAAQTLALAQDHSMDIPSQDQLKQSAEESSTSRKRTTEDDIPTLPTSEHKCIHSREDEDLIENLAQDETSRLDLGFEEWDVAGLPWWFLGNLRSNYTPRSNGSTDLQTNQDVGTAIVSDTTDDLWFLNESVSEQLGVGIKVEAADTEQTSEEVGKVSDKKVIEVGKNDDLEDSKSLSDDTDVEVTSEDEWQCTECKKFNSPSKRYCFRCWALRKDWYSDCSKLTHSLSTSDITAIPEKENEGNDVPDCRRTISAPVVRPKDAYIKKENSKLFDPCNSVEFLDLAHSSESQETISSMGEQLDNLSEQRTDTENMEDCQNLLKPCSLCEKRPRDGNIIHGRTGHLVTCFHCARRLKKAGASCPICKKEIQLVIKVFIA
Target sequence (Q00987 whole entry, looked up): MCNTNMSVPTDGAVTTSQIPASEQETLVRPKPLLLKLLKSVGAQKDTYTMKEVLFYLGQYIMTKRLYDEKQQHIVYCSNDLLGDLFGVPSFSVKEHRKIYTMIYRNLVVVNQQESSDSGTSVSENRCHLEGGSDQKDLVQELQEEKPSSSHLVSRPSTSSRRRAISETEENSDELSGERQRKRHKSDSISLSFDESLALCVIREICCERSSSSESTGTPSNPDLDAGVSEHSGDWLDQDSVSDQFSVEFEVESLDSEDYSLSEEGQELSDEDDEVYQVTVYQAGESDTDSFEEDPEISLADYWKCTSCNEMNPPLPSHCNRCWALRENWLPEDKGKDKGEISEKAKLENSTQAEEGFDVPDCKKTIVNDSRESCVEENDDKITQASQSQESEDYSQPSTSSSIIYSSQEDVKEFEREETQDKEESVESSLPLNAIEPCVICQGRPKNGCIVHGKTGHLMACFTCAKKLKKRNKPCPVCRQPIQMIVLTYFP
HSP90 inh: blocks HSP90-mediated luciferase refolding in reticulocyte lysate | Rabbit reticulocyte lysate, luciferase refolding luminescence, 3 h | inhibition, % at 5.6 µM | 290,000 compounds, 0.91% hits;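 active = inhibition above the screen-wide mean plus 3 SD, computed separately per campaign, cut at about 16% in these data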;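 also: inhibitors lower the luminescence because luciferase stays unfolded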
CF NFkB block: cystic fibrosis NF-kB activation inhibition | AID 588850 | inhibition, % at 5 µM | KKLEB NF-kB-GFP reporter, PAF-induced, GFP fluorescence overnight | 360,000 compounds, 0.86% hits;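 active = at least 50% inhibition at 5 µM, scaled per plate between neutral and stimulator controls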;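 also: PAF is a Pseudomonas aeruginosa culture filtrate used as stimulus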
KKLEB tox: counter-screen for CF NF-kB inhibitors: cytotoxicity | KKLEB CF airway cells viability, ATPlite luminescence, overnight; stronger effect = lower value; cells stimulated with P. aeruginosa culture filtrate | AID 602141 | activity change (cytotoxicity), % at 5 µM | 360,000 compounds, 0.36% hits;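 active = corrected activity change at or below -50% at 5 µM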
Mdm2-MdmX conf: human Mdm2/MdmX binding inhibition, confirmed; shares compounds with Mdm2 MdmX PPI; luminescent assay; 10,000 compounds, 55% hits; inhibition, % at 8 µM; in the data active = inhibition above about 40%
FLuc counter: full-length luciferase inhibition in Mdm2/MdmX counter-screen; shares compounds with Mdm2 MdmX PPI; SaOS-2 full-length luciferase counterscreen, luminescence; inhibition, % at 8 µM; 6,200 compounds, 77% hits; AID 504607;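 active = mean inhibition at 8 µM reaching about 37%, which flags the compound as non-specific, limit read from the data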;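 also: p53-null SaOS-2 cells with luciferase driven by a doxycycline-inducible promoter; compound on cells about two nights before reading with doxycycline added after day one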
Peg3 prom inh-2: Peg3 promoter inhibition confirmation | shares compounds with Peg3 prom inh-1 | HeLa PEG-Prom luciferase reporter, luminescence, overnight | inhibition, % at 20 µM | 1,300 compounds, 84% hits | AID 602417;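 active = at 20 µM dose, 40% or more inhibition averaged across four replicates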
Of the large screens only hits and unclear results are named; the others gave an inactive call (follow-up assays come after a bar, where shown). Sampled rows, rich in hits. Any-hit rate of the full collection: about 3.6%.

C=C1C(=O)O[C@@H]2C[C@@H](C)[C@@H]3C=CC(=O)[C@@]3(C)[C@@H](O)[C@H]12	Peg3 prom inh-1 92.2, LGR2 antag 101.7, Mdm2 MdmX PPI 95.3, CF NFkB block 88.5, KKLEB tox -60.5 (no result: HSP90 inh) | Mdm2-MdmX conf 99.2 | FLuc counter 51.0
C=C(C)CSc1nnc([C@@H](N)Cc2c[nH]c3ccccc23)o1	none (no result: LGR2 antag)
CC(=O)OC(C)(C)/C=C/C(=O)C(C)(O)C1[C@H](O)C[C@@]2(C)C3CC=C4C(CC[C@@H](O)C4(C)C)[C@]3(CO)C(=O)C[C@]12C (some centres undefined)	Peg3 prom inh-1 83.8, LGR2 antag 73.2, Mdm2 MdmX PPI 97.7, CF NFkB block 91.3, KKLEB tox -92.1 | Mdm2-MdmX conf 98.0 | FLuc counter inactive | Peg3 prom inh-2 86.6
CC(=O)OC[C@]12CCC(C)=C[C@H]1O[C@@H]1[C@H](O)[C@@H](OC(C)=O)[C@@]2(C)[C@]12CO2	Peg3 prom inh-1 108.0, LGR2 antag 103.9, Mdm2 MdmX PPI 100.3, CF NFkB block 104.5, KKLEB tox -55.6 (no result: HSP90 inh) | Mdm2-MdmX conf 100.3 | FLuc counter inactive
CCN(CC)CCNC(=O)c1c(O)c2ccccc2n(Cc2ccccc2)c1=O	none (no result: LGR2 antag)
CC[C@@]1(O)C(=O)OCc2c1cc1n(c2=O)Cc2cc3c(NC(=O)CN)cccc3nc2-1	Mdm2 MdmX PPI 83.7 | Mdm2-MdmX conf 78.8 | FLuc counter 56.9
CCCCCSc1cc(OC)c(CCNC)cc1OC	Mdm2 MdmX PPI 52.7 (no result: LGR2 antag) | Mdm2-MdmX conf inactive
CC12CC[C@H]3[C@@H](CCC4(O)C[C@H](O)CCC34/C=N/NC(=O)c3ccc(O)cc3)C1(O)CCC2C1=CC(=O)OC1 (some centres undefined)	none
COc1cc(C(=O)N/N=C/C23CC[C@@H](O)CC2(O)CC[C@@H]2[C@@H]3CCC3(C)C(C4=CC(=O)OC4)CCC23O)ccc1O (some centres undefined)	none
Cn1c(O)c(C=NCCN2CCOCC2)c(=O)n(C)c1=S	none
O=C(O)[C@H]1[C@H](CO)[C@H]2Cn3c(ccc(-c4cccc(F)c4)c3=O)[C@@H]1N2CCc1ccccc1	none (no result: Peg3 prom inh-1, Mdm2 MdmX PPI, HSP90 inh, CF NFkB block, KKLEB tox)
COc1cccc(-c2ccc3n(c2=O)C[C@H]2[C@H](CO)[C@@H](C(=O)O)[C@@H]3N2Cc2ccccc2F)c1	none (no result: Peg3 prom inh-1, Mdm2 MdmX PPI, HSP90 inh, CF NFkB block, KKLEB tox)
COc1cc2c(cc1OC)[C@@H]1C(=O)c3ccc4c(c3O[C@@H]1CO2)C[C@H](C(C)C)O4	Mdm2 MdmX PPI 57.8 | Mdm2-MdmX conf inactive | FLuc counter 63.5
COC(=O)C1=C(c2ccccc2OCc2ccccc2)C[C@@H]2CC[C@H]1N2C(=O)NCc1ccc(N(C)C)cc1	Mdm2 MdmX PPI 61.6 (no result: HSP90 inh) | Mdm2-MdmX conf inactive
COC(=O)C1=C(c2ccc(F)cc2OCc2ccccc2)C[C@@H]2CC[C@H]1N2C(=O)NCCOc1ccccc1Cl	Mdm2 MdmX PPI 57.2 (no result: HSP90 inh) | Mdm2-MdmX conf inactive
CCN(CC)Cc1c[nH]c2ccccc12	none (no result: LGR2 antag)
COc1cc2c(cc1OC)C1C(=O)c3ccc4c(c3OC1CO2)CC(C(C)C)O4 (centres undefined)	none (no result: Mdm2 MdmX PPI, HSP90 inh)
O=C(Cc1ccccc1)N1CCCCN2[C@H](CO)[C@@H](c3ccc(-c4ccccc4)cc3)[C@@H]2C1	none (no result: Peg3 prom inh-1, Mdm2 MdmX PPI, HSP90 inh, CF NFkB block, KKLEB tox)
CCCCCCC(=O)N/N=C/c1c(O)n(C(C)CC)c(=S)[nH]c1=O (centres undefined)	Mdm2 MdmX PPI 57.5 | Mdm2-MdmX conf inactive
CCOP(=O)(OCC)C(NC(=O)c1ccccc1)=C(Cl)Cl	none
C[C@@H]1O[C@@H](O[C@H]2C[C@@H](O)[C@]3(CO)[C@H]4[C@H](O)C[C@]5(C)[C@@H](C6COC(=O)C6)CC[C@]5(O)[C@@H]4CC[C@]3(O)C2)[C@H](O)[C@H](O)[C@H]1O (some centres undefined)	Peg3 prom inh-1 101.2, LGR2 antag 81.2, Mdm2 MdmX PPI 57.7, CF NFkB block 63.2 | Mdm2-MdmX conf 67.4 | FLuc counter inactive
COc1cc(/C=C(/C)[N+](=O)[O-])ccc1OCc1ccccc1Cl	Peg3 prom inh-1 104.8, Mdm2 MdmX PPI 94.5, CF NFkB block 85.4, KKLEB tox -66.1 (no result: LGR2 antag) | Mdm2-MdmX conf 100.2 | FLuc counter 51.4
CCCCCCCSc1cc(OC)c(CCNC)cc1OC	Peg3 prom inh-1 112.1, Mdm2 MdmX PPI 52.6 (no result: LGR2 antag) | Mdm2-MdmX conf inactive
CCCN1[C@@H]2c3ccc(-c4ccc(OC)cc4)c(=O)n3C[C@H]1[C@H](CO)[C@H]2C(=O)OC	none (no result: Peg3 prom inh-1, Mdm2 MdmX PPI, HSP90 inh, CF NFkB block, KKLEB tox)
COC(=O)C1=C(c2ccc(F)cc2OCc2ccccc2)C[C@@H]2CC[C@H]1N2C(=O)NCc1ccc(N(C)C)cc1	none (no result: HSP90 inh)
